For 70 compounds, max response results are on record in PubChem BioAssay AID2314 (National Center for Advancing Translational Sciences (NCATS), 2010).

The whole screen tested about 300,000 compounds, of which about 37,000 (12%) were called active. This excerpt belongs to a sample that is enriched for actives. Values without a mark were called inactive. No stated cut-off is given here; in the data, active means max response mostly above about 13% (no sharp cut-off); inactive means mostly below about 14%.

The nature of this assay: Cycloheximide Counterscreen for Small Molecule Inhibitors of Shiga Toxin. Further: read at 38.3 µM for the half of the compounds with a filed dose; 0% is about no effect. The following applies: cell reporter, cycloheximide protein synthesis inhibition counterscreen; stronger effect = higher value. For orientation: Counterscreens check selectivity or assay interference.
Regarding `CC(C)C(=O)Nc1nnc(SCC(=O)N2C(C)CCCC2C)s1` (stereo not given), the max response is 1.12%.

Turning to `CCCOc1ccc(N/C=C/C(=O)C(C)(C)C)cc1`, the max response is 33% (active).

Take `COc1cc(C2CC(=O)c3cnc(NC(C)=O)nc3C2)cc(OC)c1OC` (stereo not given): the max response is -4.71%.

In the case of `COc1ccc(S(=O)(=O)NC(C)C(=O)Nc2cccc([N+](=O)[O-])c2)cc1` (stereo not given), the max response is 5.76%.

With `CCOCc1nnc(NC(=O)CSc2ccc(C)cc2)s1`, the max response is -1.61%.

For the compound `NNC(=O)c1nnn(-c2nonc2N)c1CN1CCCC1`, the max response is -0.43%.

As to `COC(=O)/C(=C\Nc1ccccc1)NC(=O)c1ccc(Cl)cc1Cl`, the max response is 16.3%.

As for `COc1ccc(C(=O)O)cc1S(=O)(=O)NCc1cccnc1`, the max response is 1.18%.

As to `COc1ccccc1C(=O)N(C1=NC(C)CS1)c1ccc(Cl)cc1` (stereo not given), the max response is -1.66%.

Consider `CC(C)n1cnc2c(Nc3cccc(Cl)c3)nc(N(CCO)CCCO)nc21`, for which the max response was -7.35%.

Turning to `COc1ccccc1NC(=O)c1ccc2nc(N3C(=O)CCC3=O)sc2c1`, the max response is 7.91%.

As for `COc1cc(OC)c(-n2cc(-c3ccc(Cl)cc3)[nH]c2=O)cc1Cl`, the max response was 0.883%.

`O=C1c2ccccc2C(=O)N1CCCc1nc(-c2ccccc2)no1`: the max response is 4.56%.

Consider `O=C(CS(=O)(=O)c1ccccc1)Nc1ccc(S(=O)(=O)Nc2ccccn2)cc1`, for which the max response was -1.21%.

Turning to `CC(C)(C)c1ccc(C(=O)N2CCN(CCNC(=O)C(=O)Nc3ccc(F)cc3)CC2)cc1`, the max response is 5.93%.

As for `COC(=O)[C@H](Cc1ccccc1)NC(=O)[C@@H]1C[C@H]1[C@@H](NC(=O)OCc1ccccc1)c1ccccc1`, the max response was -3.05%.

Take `COC1=C(N2CCOCC2)C(=O)c2ccccc2C1=O`: the max response was 0.793%.

Regarding `Cc1cccc(NC(=O)C(C)N2C(=O)C3C4CC(C(Br)C4Br)C3C2=O)c1` (stereo not given), the max response is -1.4%.

Regarding `Cc1nc(NC(=O)c2ccc3c(c2)OCCO3)ccc1Br`, the max response was 57.9% (active).

Take `COc1ccc(CNC(=O)c2cc(=O)c3c(C)cc(C)cc3o2)cc1`: the max response is 10.1%.

Take `Oc1cccc2ccc(/C=C/c3ccc(Br)s3)nc12`: the max response is 56.7% (active).

As to `CC(=O)c1cccc(NC(=O)CN2C(=O)c3cccnc3Oc3ccc(Cl)cc32)c1`, the max response is 8.12%.

In the case of `C/C=C/C(=O)OCc1csc(CC(=O)Nc2ccccc2C)n1`, the max response was 7.73%.

As for `O=C(c1ccc(F)cc1)n1c(=S)nc2ccccn21`, the max response is 53.4% (active).

On to `CCCC(=O)N1CCN(c2nnc(-c3ccc(C)cc3)c3ccccc23)CC1`, for which the max response was -7.1%.

Turning to `CCC(CC)c1nnc(NC(=O)c2nn(C)c(=O)c3ccccc23)s1`, the max response is -3.83%.

On to `O=C(Nc1ccc2c(c1)CCC2)c1cccc(S(=O)(=O)N2CCN(c3ccc(F)cc3)CC2)c1`, for which the max response is 18.6% (active).

As to `Cc1cc(C(=O)N/N=C/c2cc([N+](=O)[O-])cc(C)c2O)n[nH]1`, the max response is 4.92%.

For `CC(=O)Nc1ccc(NC(=O)CSc2ncnc3c2cnn3Cc2ccccc2)cc1`, the max response was 6%.

Regarding `O=C(c1cccc(F)c1)N1CCN(c2ccc([N+](=O)[O-])c3cccnc23)CC1`, the max response is -5.99%.

Turning to `CCN(CC)C(=O)Oc1ccc(Br)cc1C(=O)Nc1ccc(F)c(Cl)c1`, the max response was 11%.

For `Cc1noc(C)c1CCC(=O)N1CCCC(CO)(Cc2ccccc2)C1` (stereo not given), the max response is 30.9% (active).

On to `CCC(=O)Nc1ccc(-c2ccc(N3CCCCC3)nn2)cc1`, for which the max response was 42.9% (active).

With `CC(C)c1ccc(Nc2nnc(SCC(=O)c3nnc(-c4ccccc4)o3)s2)cc1`, the max response is 23.6% (active).

`CCOC(=O)Cc1csc(NC(=O)Nc2ccccc2)n1`: the max response was 21.8% (active).

With `C/C(=C/c1ccccc1)C(=O)N1CCN(c2ccccc2)CC1`, the max response was 20%.

As for `CC(=O)Nc1ccc(S(=O)(=O)Nc2cccc(NC(=O)C(C)(C)C)c2)cc1`, the max response is 4.2%.

As for `CC1(C)CC(CC(=O)O)C(=O)O1` (stereo not given), the max response was -0.893%.

Take `CCc1ccc(NC(=O)Cn2nnc(C(=O)NCc3ccc4c(c3)OCO4)c2N)cc1`: the max response was -3.61%.

Take `O=C(NC1CCN(S(=O)(=O)c2ccc(F)cc2)CC1)c1ccccc1`: the max response was -0.862%.

Consider `Cc1cc(Oc2ccc(Cl)cc2)nc(SCC(=O)c2ccccc2)n1`, for which the max response was 0.695%.

Take `CCN(C(=O)c1ccc(Br)cc1)c1ccccc1`: the max response was -3.18%.

For the compound `O=C(c1ccc(F)cc1)N1CCC(n2nnc3ccccc32)CC1`, the max response is 50% (active).

`CSc1ncc(Cl)c(C(=O)Nc2cc(C)ccc2C)n1`: the max response is 7.29%.

Consider `COC(=O)c1ccc(NC(=O)CSc2nncn2-c2cccnc2)cc1`, for which the max response was 3.92%.

For the compound `O=C1c2ccccc2C(=O)c2c1cccc2N1CCN(Cc2ccccc2)CC1`, the max response was 1.13%.

In the case of `CCN(CC)/[N+]([O-])=N/Oc1cc(O/[N+]([O-])=N/N2CCCC2CO)c([N+](=O)[O-])cc1[N+](=O)[O-]` (stereo not given), the max response was -2.07%.

For the compound `CCOc1ccc2nc(NCCNS(=O)(=O)c3ccccc3)c(C#N)cc2c1`, the max response was 25.7% (active).

As to `CCc1cc(C(c2ccccc2OC)N2CCOCC2)c(NC(=O)c2ccccc2)s1` (stereo not given), the max response was 12.9%.

`Cc1nnc(SCc2ccc(C(=O)c3ccc(Cl)cc3)o2)n1-c1ccccc1`: the max response is 6.81%.

Regarding `O=C(CSc1nc2ccccc2[nH]1)N/N=C/C=C\c1ccccc1[N+](=O)[O-]`, the max response was 13.8% (active).

For `CN1CCN(/N=C/c2ccc(C#N)cc2)CC1`, the max response is 24.2% (active).

Consider `COc1ccc(CC(NC(C)=O)C(=O)NC2CCN(C(=O)C3CC3)CC2)cc1OC` (stereo not given), for which the max response is -7.16%.

Regarding `COC(=O)c1cnc(Nc2cc(C)ccc2OC)c2ccccc12`, the max response is -3.28%.

Regarding `O=C(O)CSCC(=O)Nc1cccc(C(F)(F)F)c1`, the max response is -6.91%.

As to `CCc1ccc(OC(C)C(=O)Nc2ccc(S(=O)(=O)Nc3cc(C)on3)cc2)cc1` (stereo not given), the max response is -1.86%.

As for `NC(=O)c1oc2ccccc2c1NC(=O)CS(=O)(=O)c1ccccc1`, the max response is 14.9%.

In the case of `CCC(NC(=O)c1ccccc1NC(=O)c1ccccc1)C(=O)NNC(=O)CSc1nc2ccccc2o1` (stereo not given), the max response is 16.5% (active).

As to `COc1ccc(Br)cc1CN(C)CC(=O)Nc1cc(Cl)cc(Cl)c1`, the max response was -1.13%.

For `Cc1cc(NC(=O)CSc2nc3ccccc3n2CC(C)C)no1`, the max response was 16.2%.

For the compound `CCOC(=O)N1CCN(c2c(NCCN3CCN(c4ccccc4F)CC3)c(=O)c2=O)CC1`, the max response was -2.33%.

In the case of `CCc1ccc2nc3sc(C(=O)Nc4nnc(CC)s4)c(N)c3cc2c1`, the max response is 17.3%.

In the case of `O=C(c1noc2c1CCCC2)N1CCc2ccccc2C1`, the max response is 40.9% (active).

`Cc1ccc(-c2noc(CCC(=O)Nc3ccccc3N3CCN(C)CC3)n2)cc1`: the max response was 3.85%.

For `NC(=O)C1CCN(C(=O)COc2cccc3cccnc23)CC1`, the max response was -4.62%.

With `CC(=O)Nc1ccc(S(=O)(=O)NC2Cc3ccccc3C2)cc1`, the max response is -1.22%.

In the case of `Nc1nnc2c(C(F)(F)F)nc3ccccc3n12`, the max response is -5.14%.

As to `O=C(CN1CCc2cc3c(cc2C1)OCCCO3)Nc1ccccc1`, the max response was 5.97%.

For `O=C(c1ccc(C(F)(F)F)cc1)C1CCCN(C(=O)c2csnn2)C1` (stereo not given), the max response is 1.58%.

As to `Cc1ccc(S(=O)(=O)N2CCN(c3ccccc3)CC2)cc1C`, the max response is -2.26%.
